A selection: hits, their analogues and other compounds. The true share with any hit is near 4.7%.
sdo1 growth: sdo1-depleted yeast growth rescue | S. cerevisiae sdo1-depleted JHY4D growth rescue, OD600 30 h; hits give high values; pdr5 snq2 efflux-pump mutant strain | z-score at 10 µM | 0.21% of 140,000 active;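 active means z-score above 3 at both the 24 hr and the 30 hr optical density reads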;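 further: z-score against mean and SD of all compound wells on the same plate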
hDAT+cocaine: changed human dopamine transporter uptake under cocaine IC80; B-score at 10 µM; LLC-PK1 hDAT cells, [14C]-dopamine uptake with cocaine IC80; actives deviate in either direction; AID 449768; 1.3% of 110,000 active; Q01959;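 active means Z score or B-score, a plate-position-corrected score, falls beyond the plate's 99.7% confidence bounds, in either direction; inactive means both scores lie inside the 99.7% bounds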;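 further: scored against the spread of the other compound wells on the same plate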
PLK1 inh: PLK1 (human) kinase inhibition | P53350 | recombinant PLK1 kinase, TR-FRET peptide phosphorylation | inhibition, % at 10 µM | 0.53% of 97,000 active;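 active means inhibition of 50% or more in the single-concentration screen; inactive means inhibition below 50%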;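 further: 0% = DMSO max control and 100% = H-89 dihydrochloride min control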
Cav3 T inh: inhibitors of human Cav3.2 T-type calcium channel. 4% of 100,000 active. Cav3.2-expressing cells, Fluo-4 calcium fluorescence FDSS; hits give low values. B-score at 10 µM;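 active means single-dose well whose peak fluorescence ratio is a statistical outlier from its plate by either plate-standardised score or position-corrected B-score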
PLK1 PBD inh: blocks phosphopeptide binding to human Plk1 polo box domain | 0.13% of 97,000 active | Plk1 PBD phosphopeptide binding, fluorescence polarization | P53350 | inhibition, %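 (tested at about 20 µM)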; in the data active means inhibition above about 34%, passing the limit was not always enough
Pyk2 oligo antag: blocks oligomerization of human Pyk2 in cells; z-score (the deposit names both 25 µM and 10 µM); Q293 cells, Pyk2 FERM NanoBiT luminescence; hits give low values; 0.83% of 99,000 active; AID 1347419;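 active means Z-score of -3 or lower, scaled per plate to the spread of control and sample wells; inactive means z-score above -3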;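 further: negative z-score means lost luminescence so less FERM oligomerization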
Target sequence (Q14289 whole entry, looked up): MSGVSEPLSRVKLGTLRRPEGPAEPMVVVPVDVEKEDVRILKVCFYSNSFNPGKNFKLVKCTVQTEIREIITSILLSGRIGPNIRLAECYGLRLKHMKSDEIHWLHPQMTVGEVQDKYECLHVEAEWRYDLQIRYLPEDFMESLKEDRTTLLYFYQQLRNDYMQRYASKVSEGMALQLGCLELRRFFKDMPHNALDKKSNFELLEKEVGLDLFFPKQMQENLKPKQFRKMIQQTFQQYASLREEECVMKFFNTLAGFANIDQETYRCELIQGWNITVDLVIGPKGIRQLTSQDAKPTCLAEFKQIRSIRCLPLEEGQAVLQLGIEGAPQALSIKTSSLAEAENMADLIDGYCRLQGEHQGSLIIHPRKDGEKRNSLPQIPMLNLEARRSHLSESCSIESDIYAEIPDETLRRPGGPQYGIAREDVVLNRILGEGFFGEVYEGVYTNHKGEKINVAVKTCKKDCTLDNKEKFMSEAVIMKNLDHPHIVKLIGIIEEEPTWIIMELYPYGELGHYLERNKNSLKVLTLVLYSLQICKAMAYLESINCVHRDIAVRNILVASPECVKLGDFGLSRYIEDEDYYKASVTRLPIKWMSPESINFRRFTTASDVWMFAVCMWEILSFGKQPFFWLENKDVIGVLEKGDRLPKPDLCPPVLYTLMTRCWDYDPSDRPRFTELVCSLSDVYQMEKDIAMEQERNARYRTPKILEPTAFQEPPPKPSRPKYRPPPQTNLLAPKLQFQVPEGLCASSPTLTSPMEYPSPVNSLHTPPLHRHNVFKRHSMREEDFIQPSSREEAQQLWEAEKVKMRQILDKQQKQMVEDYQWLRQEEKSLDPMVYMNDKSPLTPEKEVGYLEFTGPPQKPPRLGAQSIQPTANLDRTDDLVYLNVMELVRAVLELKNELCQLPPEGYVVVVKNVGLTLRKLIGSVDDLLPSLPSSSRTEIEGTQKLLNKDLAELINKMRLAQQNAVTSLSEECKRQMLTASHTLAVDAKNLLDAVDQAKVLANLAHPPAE
* marks the source's active call; other numbers are inactive results; / = no result given; [ ] = dose if it differs, or a comment.

SMILES	sdo1 growth	hDAT+cocaine	PLK1 inh	Cav3 T inh	PLK1 PBD inh	Pyk2 oligo antag
CCc1ccc(C2CC(c3ccc(C)cc3)Nc3nc(N)nn32)cc1 (stereo not given)	-1.3	-2.5*	/	-0.028	/	/
CCCCOCCCn1c(-c2ccco2)nc2nc3ccccc3nc21	-0.43	3.5*	-13	0.64	9	0.3
O=C(/C=C/c1ccccc1)NC(=S)NNC(=O)Cc1cccs1	-1.6	0.86	-13	-4.1*	16	0.04
Cc1ccc(SCC2(O)CCN(S(=O)(=O)c3ccc(Cl)cc3)CC2)cc1	-0.71	0.099	-6	-6.1*	-11	-2.2
CC(C)NC(=O)C1CCN(C(=O)c2cc3sccc3n2Cc2ccc(F)cc2)CC1	-2.4	-0.03	-13	-0.45	-2	0.54
CCCOc1nc(N)c(C#N)c(-c2ccccc2F)c1C#N	-1.2	1.9	-2	-0.27	11	-3.1*
CC(C)c1ccc(-c2noc(C3CCCN(C(=O)c4ccc(F)cc4F)C3)n2)cc1 (stereo not given)	-0.85	-0.92	-7	-0.62	-9	-1.6
COc1ccc(NC(C#N)c2ccc(OC)cc2)cc1 (stereo not given)	0.14	-1.3	-11	-1.4	-14	0.18
O=C(NCc1ccco1)c1ccc2c(c1)C(=O)N(Cc1ccccc1)C2=O	0.4	-0.76	-18	-4.7*	-20	-0.15
Cn1c(=O)c2c(nc(NC3CCCCC3)n2CC(=O)C23CC4CC(CC(C4)C2)C3)n(C)c1=O	-0.87	-0.49	-13	-5.8*	9	-1.1
O=C(NC1CC1)C1=C[C@@H](c2c[nH]c3ccccc23)C[C@@H](OCc2ccc(CO)cc2)O1	/	2.3	/	0.046	/	/
COC(=O)c1sccc1NC(=O)COc1ccccc1Cl	-0.89	/	/	/	/	/
O=C(Nc1nnc(C2CC2)s1)c1ccc(S(=O)(=O)c2ccccc2)cc1	-0.48	0.92	-8	0.31	-3	0.46
Cc1nnc(N2C(=O)C(O)=C(C(=O)c3ccco3)C2c2ccc(C(C)(C)C)cc2)s1 (stereo not given)	0.78	0.0068	-1	-3.7*	-23	-0.97
O=C(CN(C(=O)CNC(=O)c1ccco1)c1ccc(Cl)c(Cl)c1)NC1CCCCC1	-0.09	-0.49	-1	-4.3*	29	-0.64
Cc1cc(C(=O)Cn2nc(C(=O)O)c3ccccc3c2=O)c(C)n1-c1ccc(F)cc1	-0.75	/	/	/	/	/
COc1cccc(NC(=O)CN(C)C(=O)COc2ccc3ccccc3c2)c1	-0.43	/	/	/	/	/
CCOc1ccccc1Cn1c(=O)oc2ccc(C)cc21	-0.74	0.25	-6	-4.7*	32	-1.4
CCOC(=O)c1nnn(-c2nc(OC)nc(N3CCCCC3)n2)c1-c1ccccc1	-1.2	2.4	-6	-6.1*	7	/
O=[N+]([O-])c1cccc(C(=Nc2cccc(Cl)c2)NO)c1	3.1	1.2	-2	/	12	-1.4
Cc1ccc(S(=O)(=O)N2CCN(CC(=O)NC3CCCc4ccccc43)CC2)cc1C (stereo not given)	-0.45	0.55	-10	-3.3	-3	-0.77
O=C(N/N=C/c1cccc(OCc2ccccc2)c1)c1ccc(Br)cc1	-0.44	/	/	/	/	/
CCCn1c(SCC(=O)NCCc2ccc(Cl)cc2Cl)n[nH]c1=O	0.23	3.4*	-4	0.085	10	0.55
Cn1c(C(=O)NCc2cccs2)cc2c(=O)n(C)c3ccccc3c21	-2.2	0.08	-22	1.1	-18	/
COc1ccc(-c2oc(NC(=O)CCl)c(C#N)c2-c2ccc(OC)cc2)cc1	-2.7	-1.6	-11	0.69	0	-0.63
SMILES	sdo1 growth	hDAT+cocaine	PLK1 inh	Cav3 T inh	PLK1 PBD inh	Pyk2 oligo antag
Cc1ccccc1-n1c(C)nnc1SCC(=O)N1CCc2ccccc2C1	-0.32	/	/	/	/	/
COc1ccc(OC)c(NC(=O)C(=O)/C=C(\O)c2cc(OC)ccc2OC)c1	-1.6	-0.039	-7	-5.2*	12	-0.51
COc1cc(CC(=O)N/N=C/c2ccc([N+](=O)[O-])cc2)c([N+](=O)[O-])cc1OC	0.35	/	/	/	/	/
CCn1c(SCC(=O)Nc2ccccc2C)nnc1-c1ccccc1O	0.14	-0.22	-13	0.37	20	0.79
O=C(c1ccc([N+](=O)[O-])cc1)N(Cc1ccc(Br)cc1)N1C(=O)CCCC1=O	-0.5	-7.4*	19	-0.72	-42	0.26
Brc1ccccc1OCCOCCOc1cccc2cccnc12	-1.2[7.2 µM]	0.21	-11	-4.7*	-3	-0.3
Cc1ccccc1Cc1c(C)nc2nc(SCC(=O)NCc3ccco3)nn2c1C	-0.66	-7.9*	-10	0.5	-11	-0.35
COc1cccc(N2CCN(Cc3nc(N)nc(Nc4ccccc4OC)n3)CC2)c1	-0.27	0.14	-5	-1	-22	0.61
CCc1ccccc1NC(=O)CN1C(=O)C2CCCN2c2ncc(Cl)cc21 (stereo not given)	-0.05	-2	-1	-3.2	10	-1.3
O=S(=O)(NC1c2cccc3cccc(c23)C1Sc1ncccn1)c1ccccc1 (stereo not given)	-1.3	/	/	/	/	/
CCOCCCNC(=O)c1cn(C)c2ccc(S(=O)(=O)N(C)C3CCCCC3)cc2c1=O	0	/	-2	/	-15	/
CCC(Sc1nnc(-c2ccc(C)c(Cl)c2)n1CC)C(=O)Nc1nccs1 (stereo not given)	-1.2	1.8	/	-5.7*	/	-0.31
COc1ccc(OC)c(S(=O)(=O)N2CCC(C(=O)Nc3cccc(C(F)(F)F)c3)CC2)c1	-0.94	0.34	-8	-9.3*	15	-1.6
CCC1=CC(c2ccccc2)n2ncnc2N1 (stereo not given)	/	-0.17	/	0.2	/	/
O=C(Nc1cccn(Cc2ccccc2)c1=O)NC1CCCCC1	-0.98	0.93	-9	-1.6	-26	0.83
NC(=O)c1ccc(Br)c(S(=O)(=O)N2CCCCC2)c1	-0.5	2	-8	0.79	-16	-0.17
CC(=O)c1ccc(NC(=O)c2cc(Cl)sc2Cl)cc1	0.35	/	/	/	/	/
Cc1ccccc1C(=O)NNC(=S)NC(=O)c1ccc(Cl)cc1Cl	-0.46	-0.04	-6	-4*	13	0.89
CC(C)c1ccc(NC(=O)C(c2ccc3c(c2)OCO3)N2CCCCC2)cc1 (stereo not given)	-1.7	0.018	0	-2.5	4	/
c1ccc(-c2noc(CSc3nnnn3C3CCCCC3)n2)cc1	-1.3	0.4	-8	-5.7*	20	0.59
COc1ccc(N/N=C(/C)c2cnnc(-c3ccccc3)n2)cc1	-1.1	/	/	/	/	/
COC(=O)C(NC(C)=O)(Nc1nc2c(C)cc(C)cc2s1)C(F)(F)F (stereo not given)	0.41	-0.73	-24	-4.3*	-6	-1.2
CCOC(=O)N1CCC(NC(=O)c2cccc3c2C(=O)N(c2ccc(OC)cc2)C3)CC1	-1	1.3	-16	1.4	17	/
C#CCOCCOCCOCCNc1nc(N2CCN(C(=O)[C@H](CCC(=O)O)n3cc(C(N)[C@H](C)CC)nn3)CC2)nc(N2CCN(C(=O)[C@H](CCC(=O)O)n3cc(C(N)[C@H](C)CC)nn3)CC2)n1 (stereo not given in full)	/	-0.0054	/	0.14	/	/
CCO[C@H]1OC(C(=O)NCc2nc3ccccc3[nH]2)=C[C@@H](c2ccc3c(c2)OCO3)[C@@H]1CCCO	/	2.7*	/	0.22	/	/
Cc1ccc(C(=O)NCc2ccco2)cc1S(=O)(=O)Nc1cccc(Cl)c1	0.38	-0.065	-11	-6*	-17	-1.2
Cc1cc(C(=O)NNC(=S)NC(C)c2ccccc2)c2ccccc2n1 (stereo not given)	0.19	0.077	-6	0.27	-8	2.3
NC1=NC[C@H](Cc2ccc(O)cc2)N1CCc1cc(C(F)(F)F)cc(C(F)(F)F)c1	/	-0.047	/	0.1	/	/

Compound activity as filed in PubChem.
